Test results from the supplement of paper PMC6555819.

Columns and labels:
Experiment in all cases: PBM binding z-score (relative to random genomic background probes); higher = stronger binding; sequences stand for … in GC…GCGATTGACAGCGTAGAATGAAGG
[1] = test system: FXR:RXRa (NR concentration 270 nM, RXRa partner concentration 90 nM)
Summary of the method: (§1)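 Custom Agilent 4×180K protein-binding microarrays carried double-stranded probes, each with a 34-nt variable region. These regions held direct-repeat seeds, single-nucleotide variants, half-site ablations and random human genomic background sequences. Ligand-free nuclear receptor dimers were incubated on the arrays for 1 h, antibodies against each partner (one per run) detected binding, and scanned fluorescence was regression-normalized. Binding z-scores take the random background probes as reference.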

[2] = test system: LXRa:RXRa (NR concentration 270 nM, RXRa partner concentration 90 nM)
Summary of the method: as §1

[3] = test system: LXRa homodimer (NR concentration 270 nM)
Summary of the method: as §1

[4] = test system: LXRb:RXRa (NR concentration 270 nM, RXRa partner concentration 90 nM)
Summary of the method: as §1

[5] = test system: LXRb homodimer (NR concentration 270 nM)
Summary of the method: as §1

[6] = test system: PPARa:RXRa (NR concentration 270 nM, RXRa partner concentration 90 nM)
Summary of the method: as §1

[7] = test system: PPARg:RXRa (NR concentration 180 nM, RXRa partner concentration 90 nM)
Summary of the method: as §1

[8] = test system: PPARg:RXRa 270nM:90nM, anti-RXR (NR concentration 270 nM, RXRa partner concentration 90 nM)
Summary of the method: as §1

[9] = test system: PPARg:RXRa 30nM:10nM, anti-RXR (NR concentration 30 nM, RXRa partner concentration 10 nM)
Summary of the method: as §1

[10] = test system: PPARg:RXRa 90nM:30nM, anti-RXR (NR concentration 90 nM, RXRa partner concentration 30 nM)
Summary of the method: as §1

[11] = test system: PPARg:RXRa DBDmut IVT, anti-RXR (DBD mutation: RXRa K156A/R161A, NR concentration 270 nM, RXRa partner concentration 90 nM)
Summary of the method: as §1

[12] = test system: PPARg:RXRa IVT, anti-PPARg (NR concentration 270 nM, RXRa partner concentration 90 nM)
Summary of the method: as §1

[13] = test system: PPARg DBDmut:RXRa IVT, anti-PPARg (DBD mutation: PPARg1 K132A/R137A, NR concentration 270 nM, RXRa partner concentration 90 nM)
Summary of the method: as §1

[14] = test system: PPARg DBDmut IVT, anti-PPARg (DBD mutation: PPARg1 K132A/R137A, NR concentration 270 nM)
Summary of the method: as §1

[15] = test system: PPARg homodimer (NR concentration 180 nM)
Summary of the method: as §1

[16] = test system: PXR:RXRa (NR concentration 270 nM, RXRa partner concentration 90 nM)
Summary of the method: as §1

[17] = test system: PXR homodimer (NR concentration 270 nM)
Summary of the method: as §1

[18] = test system: RARa:RXR (NR concentration 270 nM, RXRa partner concentration 90 nM)
Summary of the method: as §1

[19] = test system: RARa homodimer (NR concentration 270 nM)
Summary of the method: as §1

[20] = test system: RARb:RXRa (NR concentration 270 nM, RXRa partner concentration 90 nM)
Summary of the method: as §1

Sequence | PBM binding z-score [1] | PBM binding z-score [2] | PBM binding z-score [3] | PBM binding z-score [4] | PBM binding z-score [5] | PBM binding z-score [6] | PBM binding z-score [7] | PBM binding z-score [8] | PBM binding z-score [9] | PBM binding z-score [10] | PBM binding z-score [11] | PBM binding z-score [12] | PBM binding z-score [13] | PBM binding z-score [14] | PBM binding z-score [15] | PBM binding z-score [16] | PBM binding z-score [17] | PBM binding z-score [18] | PBM binding z-score [19] | PBM binding z-score [20]
ACTATTAGTTGAGACGGGGGCAACCGATAGGTTG | 1.28 | 1.35 | 0.528 | 3.71 | 7.57 | 2.52 | 1.16 | 2.35 | 1.24 | 1.87 | 1.48 | 3.27 | 5.1 | 7.99 | 1.63 | 2.63 | 0.549 | 2.25 | 0.997 | 1.94
AATACAGAGTCATCGTAGGCCAGAGTACGCACAG | 0.102 | 0.331 | -0.311 | -0.227 | -0.569 | -0.149 | 0.955 | 0.273 | -0.0148 | 0.175 | 0.0374 | 0.268 | 0.399 | 0.579 | -0.714 | -0.113 | -0.387 | -0.0799 | 0.026 | 0.17
AGCATGAGGTTACCAAAGATCAGGGAAACGCTTG | 1.94 | 6.48 | 0.0616 | 3.13 | -0.682 | 2.77 | 1.41 | 1.4 | 0.579 | 1.07 | 0.803 | 0.996 | 0.0724 | -0.827 | 0.663 | 1.38 | 0.241 | 2.44 | -0.672 | 2.07
AGAAAGAGGGCAATGAGTTGATAGCACGGGTGGC | 0.593 | 0.892 | 0.104 | 0.387 | 0.472 | 1.55 | 1.23 | 0.938 | 0.0317 | 0.591 | 2.75 | 1.6 | 0.0853 | 0.306 | 0.658 | 1.84 | 4.38 | 0.758 | 0.0375 | 2.46
AATACAGGGTCATCGTAGGCCGGAGTACGCACAG | 6.87 | 6.14 | 2.19 | 4.53 | 1.37 | 5.62 | 6.36 | 5.92 | 2.34 | 4.59 | 2.7 | 4.02 | 1.63 | 1.58 | 2.22 | 4.4 | 0.419 | 4.74 | 0.979 | 4.17
CCTACTGGGCCAAAGGGCATTGATTCCAATGCTC | 0.0219 | 0.199 | -0.482 | 0.36 | -1.02 | 4.61 | 10.3 | 9.18 | 8.24 | 9.29 | 4.36 | 5.09 | 0.51 | -0.625 | 1.09 | 0.249 | -0.593 | 0.757 | -0.681 | 1.59
ATTCGGAGGACAAAGGTCAGAGCTACGCCAGTGA | 4.05 | 4.26 | 1.79 | 3.52 | 0.763 | 4.9 | 7.69 | 6.94 | 7.1 | 7.23 | 0.417 | 3.74 | 0.302 | -0.48 | 3.33 | 3.99 | 0.477 | 4.9 | 0.808 | 4.39
CCTACTGGGCCACGAATGGTCATTGATTCAGTGA | -0.465 | -0.465 | -0.579 | -0.606 | -1.07 | 0.398 | 1.18 | 1.19 | -0.142 | 0.398 | 5.35 | 5.07 | -0.0715 | 0.085 | 0.236 | -0.684 | -0.838 | -0.385 | -0.616 | 0.436
GCTTACGGGTCAAAGGTTGTAGCATGAATAGAAT | 7.18 | 4.99 | 0.175 | 4.72 | 0.259 | 6.6 | 9.83 | 8.57 | 7.45 | 9.31 | 5.13 | 5.38 | 0.728 | 1 | 3.02 | 5.04 | 0.237 | 7.21 | 0.364 | 3.99
GGAACGAGGGCAAAGTTGAAAGCATCTGTCGACG | 2.18 | 1.34 | -0.458 | 1.26 | -0.325 | 4.91 | 8.72 | 8.04 | 7.29 | 8.83 | 4.35 | 5.08 | -0.45 | -0.356 | 0.811 | 2.03 | 0.337 | 2.95 | -0.362 | 2.7
CCTAATGGGCCAAAAAGGTCATTGATGCCGATAA | 3.45 | 4.14 | 3.21 | 4.2 | 0.435 | 4.59 | 2.58 | 3.36 | 1.37 | 2.69 | 2.24 | 2.34 | -0.601 | -0.248 | 3.03 | 4.65 | 2.85 | 5.08 | 1.31 | 3.99
CCTTAAGGGTCACTCCAGGTTATAGCATCGGAGT | 6.75 | 7.97 | 3.36 | 5.9 | 0.565 | 5.33 | 4.86 | 5.1 | 2.01 | 4.34 | 3.17 | 4.07 | 0.0681 | 0.102 | 2.47 | 5.59 | 0.47 | 4.49 | 0.956 | 4.97
TCTATCAGGCCAGAGGGTCACTCAAGAGGTACGG | 1.28 | 1.42 | -0.272 | 1.32 | 0.048 | 2.51 | 1.7 | 2.98 | 3.16 | 3 | 1.69 | 1.3 | -0.288 | -0.122 | 1.01 | 1.83 | 0.211 | 2.39 | 0.259 | 2.52
TCTAGCAGGTCAGAGGGTCACTCAAGAGGTACGG | 4.13 | 3.26 | 0.192 | 2.87 | -0.436 | 4.54 | 4.39 | 5.27 | 3.71 | 5.21 | 2.58 | 3.84 | 0.285 | -0.567 | 3.57 | 3.55 | -0.129 | 5.12 | 0.365 | 4.07
CCTTACGAGTCACTGACAGGTTATAGCATTTGGA | 0.777 | 1.14 | 0.907 | 1.29 | 0.779 | 0.873 | 0.529 | 0.102 | 0.331 | 0.375 | 0.816 | 0.0297 | 1.14 | 0.808 | 1.1 | 0.7 | 0.734 | 1.15 | 1.48 | 0.807
ACCTCTAGGTAACCAAGTTCAGTGAATGCCGAAC | 0.335 | 0.537 | 0.553 | 0.37 | -0.0596 | 0.625 | 0.296 | 0.581 | -0.247 | 0.404 | 3.87 | 2.09 | 0.112 | 0.237 | -0.00896 | 1.65 | 1.47 | 0.453 | -0.355 | 0.936
CAACCTAGGTCAAAGGTCAAAGTCGAGCCAACCA | 8.61 | 7.41 | 5.72 | 7.42 | 3.03 | 7.49 | 12.5 | 10.1 | 10.9 | 11.3 | 5.72 | 7.45 | 2.7 | 1.79 | 4.67 | 7.39 | 1.35 | 8.88 | 2.65 | 5.83
CAAACTAGGTCAAGGTCAAACTCGGTTTGTGCCA | 7.27 | 5.63 | 4.45 | 4.69 | 1.71 | 6.2 | 9.59 | 7.65 | 6.72 | 7.91 | 7.83 | 8.72 | 1.79 | 1.1 | 2.32 | 5.44 | 2.6 | 5.03 | 1.19 | 5.27
